# Article PMC4552634, “A New Set of Chemical Starting Points with Plasmodium falciparum Transmission-Blocking Potential for Antimalarial Drug Discovery” (PLoS ONE, 2015)
# Where two headings read alike, the source gives them in different places. In all, about 13,000 compounds went through this assay and about 3,200 (25%) showed an effect of 50% or more. This is one part of the list.
# Test system: P. falciparum stage V gametocytes
# Set-up: BacTiter-Glo ATP luminescence viability of purified stage V gametocytes in 384-well plates, per cent inhibition versus DMSO
# Settings: 48 h, 5 µM, inhibitor
SMILES,% Inhibition,% Inhibition (% Inhibition)
COc1ccc2nccc([C@@H](O)CN3CCC(NC(=O)c4cc5c(F)cc(F)cc5[nH]4)CC3)c2n1 [TCMDC-134945],-17.57%,
Cc1c(C)c2c(c(C)c1O)CC[C@](C)(C(=O)NC1CCC(CN3CCC(c4c[nH]c5ccccc45)CC3)CC1)O2 (stereo partly shown) [TCMDC-139895],,-20.01%
CC(C)(C)C1CCC(CC2=C(C(=O)O)c3ccccc3C2=O)CC1 (stereo not shown) [TCMDC-137496],8.625%,
O=C1Nc2cccc3c2C1(CCCCN1CCC(c2cc4ccncc4[nH]2)CC1)CCC3 (stereo not shown) [TCMDC-141151],,27.49%
Nc1ccc(-c2cc(Cl)cc(Cl)c2)cc1-c1cc2ccccc2[nH]1 [TCMDC-139051],-15.54%,
COc1ccc(CNC2CCN(C)CC2)cc1-c1ccc(S(=O)(=O)NCc2ccccc2)c(F)c1 [TCMDC-132262],59.53%,
Fc1ccc2nc(-c3ccc(-c4cccc(CN5CCCCC5)c4)cc3)[nH]c2c1 [TCMDC-133896],-18.48%,
CCOc1cccc(C(=O)Nc2cccc(CN3CCCN(Cc4cccc(O)c4)CC3)c2)c1 [TCMDC-141861],-4.748%,
COc1ccc(C(=O)Cn2nc(-c3ccc(Cl)cc3)ccc2=O)c(OC)c1 [TCMDC-135946],-6.888%,
CN(C)Cc1ccc(-c2cc3ncnc(Nc4ccc(OCc5cccc(F)c5)c(Cl)c4)c3s2)[nH]1 [TCMDC-135507],40.2%,
CN(C)CCNCc1cccc(-c2ccc3c(Nc4ccc(F)cc4Cl)ccnc3c2)c1 [TCMDC-138412],66.82%,
CCC(C)NC(=O)Nc1ccc(-c2cccc(-c3nc4ccccc4[nH]3)c2)cc1 (stereo not drawn) [TCMDC-133241],3.681%,
Cc1c(C2CCN(CCCCNC(=O)c3ccc(-c4ccc(C#N)cc4)cc3)CC2)c2ccccc2n1CCO [TCMDC-138815],-16.09%,
CCc1ccc(NC(=O)N(CCCN2CCN(C)CC2)Cc2csc(-c3ccc(CNCc4ccccc4)cc3)n2)cc1 [TCMDC-141641],9.107%,
CC(CN(C)C)C(=O)Nc1ccc(-c2ccc(-c3nc4ccccc4[nH]3)s2)cc1 (stereo not shown) [TCMDC-137100],21.36%,
O=C(Nc1ccc(-c2nc3ccccc3[nH]2)cc1)C1CCN(Cc2cccc(F)c2F)CC1 [TCMDC-124682],-38.06%,
Cc1noc(C)c1-c1cccc(CNCc2cccc(-c3csc(-c4nc5ccccc5[nH]4)c3)c2)c1 [TCMDC-133047],-19.47%,
CCOc1ccc2nc3cc(NC(=O)c4ccco4)ccc3c(N)c2c1 [TCMDC-125004],120.6%,
CC1(C)CCC(C)(C)c2c1ccc(C1CCN(CCCCNC(=O)c3ccc(-c4ccc(C#N)cc4)cc3)CC1)c2OCC(N)=O [TCMDC-135627],76.03%,
FC(F)(F)c1cccc(CCNc2nccc(NCc3ccc(Cl)cc3Cl)n2)c1 [TCMDC-135111],42.21%,
O=C(Cc1cccc(Cl)c1)Nc1cccc(-c2c[nH]c3nc(Nc4ccccc4)ncc23)c1 [TCMDC-134679],29.34%,
CCOC(=O)c1c(-c2ccccc2)[nH]c2c(sc3ccccc32)c1=O [TCMDC-131540],7.736%,

SMILES,% Inhibition,% Inhibition (% Inhibition)
N#Cc1cccc(NC(=O)C2=C(CCc3ccc4c(c3)OCO4)NC(=O)NC2c2cccc(C#N)c2)c1 (stereo not shown) [TCMDC-136054],65.54%,
O=C(/C=C/c1ccc(Cl)c(Cl)c1)NCCCCCN1CCCN(C(=O)Nc2ccc(Cl)c(C(F)(F)F)c2)CC1 [TCMDC-135762],-47.47%,
O=C(NC1CCN(CC2(c3ccc(Cl)cc3)CCC2)CC1)c1cscn1 [TCMDC-124829],62.42%,
Cc1sc2ccc(Cl)cc2c1S(=O)(=O)Nc1ccc2nccc(N3CC(C)NC(C)C3)c2c1 (stereo not shown) [TCMDC-139550],20.27%,
c1cc(CN2CCc3ccccc3CC2)cc(-c2c[nH]c3nc(NC4CCCC4)ncc23)c1 [TCMDC-133774],-80.37%,
Cc1noc(C)c1-c1ccc(C(=C2CCCCCCC2)c2ccc(O)cc2)cc1 [TCMDC-135872],-5.918%,
Cc1cc(N[C@@H](Cc2ccccc2)C(=O)NCc2cccc(F)c2)nc(NCCc2cccs2)n1 [TCMDC-134812],147.6%,
CCNC(=O)NC1CCN(Cc2c(-c3cccs3)nc3ccccc3c2C(=O)N[C@@H](C)C2CCCCC2)CC1 [TCMDC-141704],101.3%,
CC(=O)Nc1cc(C(=O)Nc2cccc(-c3cccc(-c4nc5c(C)cccc5[nH]4)c3)c2)ccc1C [TCMDC-137040],72.59%,
O=C(Nc1ccc(S(=O)(=O)N2CCCCC2)cc1)c1cc(-c2ccccc2O)n[nH]1 [TCMDC-124310],-14.76%,
CCOC(=O)c1cn(CC)c2cc(N(C)CCc3ccc(OC)c(OC)c3)c(F)cc2c1=O [TCMDC-124159],16.46%,
CCCc1ccc(Cc2cnc3nc(N)nc(N)c3c2C)cc1 [TCMDC-138046],5.48%,
CCNc1cc(C(=O)N[C@@H](Cc2ccccc2)[C@H](O)CNCCC(C)c2ccccc2)cc(N2CCCC2=O)c1 (stereo partly shown) [TCMDC-141683],6.791%,
O=C(N[C@@H](Cc1ccccc1)C(=O)NCCN1CCCCC1)c1ccc(O)c(-c2ccc(Cl)c(Cl)c2)c1 [TCMDC-140859],10.94%,
Cc1[nH]c2ccccc2c1C1=CCN(CCN2CCOc3c(Br)cccc3C2=O)CC1 [TCMDC-140965],-7.337%,
CC1CCCCC1N(C)C1CCN(CCCNC(=O)C=Cc2ccc(Cl)cc2Cl)CC1 (stereo not shown) [TCMDC-124444],93.47%,
C=CCc1ccc(C[C@H](NC(=O)OC(C)(C)C)C(=O)OC)cc1 [TCMDC-138140],103.3%,
O=C(Nc1ccccc1C(F)(F)F)Nc1nn(Cc2c(F)cccc2Cl)cc1Br [TCMDC-124365],-20.4%,
CC(=O)Nc1cc(C(=O)Nc2cccc(-c3cccc(-c4nc5ccc(C(F)(F)F)cc5[nH]4)c3)c2)ccc1C [TCMDC-137039],68.75%,
O=C(Nc1cccc(-c2cccc(CN3CCCC3)c2)c1)c1ccc(Cl)cc1 [TCMDC-132654],19.28%,
NC(N)=NN=Cc1ccc2c(ccc3ccccc32)c1 [TCMDC-137912],86.91%,
CCc1cn2c3c(cc(C(=O)N[C@@H](Cc4cccc(F)c4)[C@H](O)CNC4CCCCC4)cc13)N(C)S(=O)(=O)CC2 [TCMDC-135659],47.1%,

SMILES,% Inhibition,% Inhibition (% Inhibition)
O=[N+]([O-])c1ccc2nc(Nc3ccc(Cl)c(Cl)c3)c(Nc3ccc(Cl)c(Cl)c3)nc2c1 [TCMDC-125794],113.6%,
Brc1ccc(Nc2ccnc3cc(-c4nccs4)ccc23)cc1Oc1ccnc2cc(-c3nccs3)ccc12 [TCMDC-138299],0.7997%,
O=C1Nc2cccc3c2C1(CCCCN1CCC(c2cc4ccncc4[nH]2)CC1)CCC3 (stereo not shown) [TCMDC-141221],,84.1%
COc1ccc(-c2nonc2NC(=O)c2ccc(C(C)(C)C)cc2)cc1OC [TCMDC-125404],42%,
Cc1nc(N)nc(N)c1-c1cc(Cl)c(N)c(Cl)c1 [TCMDC-137386],-88.48%,
Nc1cccc(CNCc2cccc(-c3cccc(-c4nc5ccc(F)cc5[nH]4)c3)c2)c1 [TCMDC-132941],-20.24%,
CCc1c(CCNCCc2cccc(CCNCCc3ccc(OC)c(OC)c3CC)c2)ccc(OC)c1OC [TCMDC-132056],108.6%,
NC(N)=NC(=O)Nc1cc(Br)c(Cl)c(C(F)(F)F)c1 [TCMDC-137513],-25.86%,
CC(C)(C)c1ccc(OC(=O)c2ccc(NC(=O)N[C@@H](Cc3ccc(O)cc3)C(=O)NC3CCN(Cc4ccc(O)cc4)C3)cc2)cc1 (stereo partly shown) [TCMDC-135359],23.01%,
CCCCn1c(Sc2ccc(C#N)c([N+](=O)[O-])c2)nnc1-c1ccc(OC)cc1 [TCMDC-135583],19.44%,
CC(Oc1ccc(Cl)cc1)C(=O)Nc1cc(C(F)(F)F)ccc1-n1cncn1 (stereo not shown) [TCMDC-125023],17.82%,
CCOC(=O)c1c(CN(CC)CC)n(-c2ccccc2)c2cc(Br)c(O)cc12 [TCMDC-125679],-14.42%,
CC1CCCN(S(=O)(=O)c2cc(Br)cc3c2N(C(=O)C2CC2)CC3)C1 (stereo not drawn) [TCMDC-123872],16.45%,
CC(C)c1ccc(C2CCN(CCCCNC(=O)c3ccc(NC(=O)c4ccc(C(F)(F)F)cc4)cc3)CC2)c(O)c1 [TCMDC-138527],105.5%,
Cc1ccc(N2CCc3c(-c4cc5cccnc5nc4C)cc(C)nc32)c(Cl)c1 [TCMDC-136379],19.51%,
CN(C)CCCNCc1ccc(-c2ccc(CNCCOc3ccccc3)cc2)cc1 [TCMDC-141457],91.94%,
Cc1c(C)c2c(c(C)c1O)CC[C@](C)(C(=O)NC1CCC(CN3CCC(c4c[nH]c5ccccc45)CC3)CC1)O2 (stereo partly shown) [TCMDC-139890],,-54.12%
O=C(Nc1ccc(OC2CCN(Cc3ccc(F)cc3)CC2)c(Cl)c1)c1cccs1 [TCMDC-133746],32.62%,
CCNc1cc(C(=O)N[C@@H](Cc2ccccc2)[C@H](O)CNCc2cc(OC)cc(OC)c2)cc(N2CCCS2(=O)=O)c1 [TCMDC-134557],-5.029%,
CCN(CC)CCN(Cc1ccc(-c2ccc(C(F)(F)F)cc2)cc1)C(=O)Cn1c(CCc2cccc(F)c2F)nc(=O)c2ccc(C)cc21 [TCMDC-141086],74.83%,
